# In the library only some 3.6% were active in any assay of this set; here they are far more common.
# HSP90 inh = HSP90 refolding inhibition in rabbit reticulocyte lysate. luciferase refolding luminescence, 3 h. inhibition, % at 5.6 µM. hit rate 0.91% among 290,000;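 active means inhibition above the screen-wide mean plus 3 SD, computed separately per campaign, cut at about 16% in these data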;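 further: inhibitors lower the luminescence because luciferase stays unfolded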
# Peg3 promoter = inhibitors of Peg3 promoter; AID 588405; hit rate 1.7% among 360,000; inhibition, % at 20 µM; HeLa PEG-Prom luciferase reporter, luminescence, overnight;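 active means inhibition of at least 50% at 20 µM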
# KKLEB cytotox = reduces viability of KKLEB cystic fibrosis airway cells | hit rate 0.36% among 360,000 | KKLEB CF airway cells viability, ATPlite luminescence, overnight; stronger effect = lower value; cells stimulated with P. aeruginosa culture filtrate | activity change (cytotoxicity), % at 5 µM | AID 602141;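 active means corrected activity change at or below -50% at 5 µM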
# Mdm2-MdmX inh = inhibitors of human Mdm2/MdmX interaction. O15151+Q00987. SaOS-2 split-luciferase Mdm2/MdmX complementation, luminescence. inhibition, % at 8 µM. hit rate 3% among 330,000. AID 485346;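 active means inhibition of at least 50% at 8 µM in the primary screen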
# Target sequence (O15151 whole entry, looked up): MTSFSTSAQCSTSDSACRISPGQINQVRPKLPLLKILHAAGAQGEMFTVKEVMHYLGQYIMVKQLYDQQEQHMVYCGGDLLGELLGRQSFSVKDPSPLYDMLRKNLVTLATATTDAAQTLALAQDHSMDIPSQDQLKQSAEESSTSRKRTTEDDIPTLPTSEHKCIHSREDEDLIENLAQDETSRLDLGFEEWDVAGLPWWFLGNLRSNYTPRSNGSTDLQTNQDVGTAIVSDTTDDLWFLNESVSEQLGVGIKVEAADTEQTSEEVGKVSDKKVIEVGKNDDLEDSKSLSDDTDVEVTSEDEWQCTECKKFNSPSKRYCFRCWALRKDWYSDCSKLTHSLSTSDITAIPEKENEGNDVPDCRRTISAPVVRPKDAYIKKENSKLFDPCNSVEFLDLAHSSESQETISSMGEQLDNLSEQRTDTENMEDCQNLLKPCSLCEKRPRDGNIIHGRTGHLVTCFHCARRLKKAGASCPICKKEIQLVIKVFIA
# Target sequence (Q00987 whole entry, looked up): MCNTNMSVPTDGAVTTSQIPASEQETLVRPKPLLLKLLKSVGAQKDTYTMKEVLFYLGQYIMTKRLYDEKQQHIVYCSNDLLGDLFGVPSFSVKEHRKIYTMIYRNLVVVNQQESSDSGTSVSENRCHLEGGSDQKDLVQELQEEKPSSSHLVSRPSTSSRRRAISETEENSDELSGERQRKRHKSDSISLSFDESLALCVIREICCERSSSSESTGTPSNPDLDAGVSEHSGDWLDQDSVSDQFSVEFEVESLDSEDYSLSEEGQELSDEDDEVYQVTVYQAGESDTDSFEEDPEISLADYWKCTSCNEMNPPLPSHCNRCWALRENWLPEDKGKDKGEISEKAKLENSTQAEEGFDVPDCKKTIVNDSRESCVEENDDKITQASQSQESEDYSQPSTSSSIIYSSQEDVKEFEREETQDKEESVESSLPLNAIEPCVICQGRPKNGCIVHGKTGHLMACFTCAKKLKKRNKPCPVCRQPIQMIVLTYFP
# LGR2 antag = Drosophila LGR2 receptor signaling inhibition | HEK293 LGR2, CRE-luciferase, bursicon-stimulated, 4 h | inhibition, % at 9.99 µM | hit rate 0.35% among 380,000 | AID 720647;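 active means drop in luminescence signal, shown as inhibition above about 50% in the replicate tests, limit read from the data, passing the limit was not always enough; inconclusive means probably only some replicates passing the limit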;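 further: agonist challenge used bursicon conditioned medium at about half maximal strength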
# CF NFkB inh = blocks PAF-induced NF-kB reporter in cystic fibrosis cells; KKLEB NF-kB-GFP reporter, GFP fluorescence overnight; inhibition, % at 5 µM; hit rate 0.86% among 360,000; AID 588850;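 active means at least 50% inhibition at 5 µM, scaled per plate between neutral and stimulator controls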;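 further: PAF is a Pseudomonas aeruginosa culture filtrate used as stimulus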
# Numbers stand for hits; . = inactive; ? = inconclusive; / = no result shown.
SMILES,HSP90 inh,Peg3 promoter,KKLEB cytotox,Mdm2-MdmX inh,LGR2 antag,CF NFkB inh
O=C(C[C@H]1C[C@H](C(=O)N2CCOCC2)[C@@]2(CCC3CCCC3)c3[nH]c4cc(-c5ccco5)ccc4c3CCN2C1=O)NCCN1CCOCC1,/,.,.,.,.,.
O=C1/C(=C/c2ccc([N+](=O)[O-])cc2)C=C(c2ccccc2)N1c1ccccc1,.,.,.,.,/,.
COc1ccc(S(=O)(=O)N(C)C[C@H]2Oc3ccc(NC(=O)Cn4cnnn4)cc3CC(=O)N([C@@H](C)CO)C[C@@H]2C)cc1,/,/,/,/,.,/
Cc1nc2cc(NCc3nc4ccccc4n3Cc3ccccc3)ccc2n1C,16,.,.,.,/,.
COCC(=O)N(C)C[C@@H]1Oc2cc(-c3ccc(C#N)cc3)ccc2S(=O)(=O)N([C@H](C)CO)C[C@H]1C,/,/,/,/,.,/
Cc1ccc2sc(NNC(=O)c3cc(=O)c4ccccc4o3)nc2c1C,18.4,.,.,.,.,.
Cc1ccc(S(=O)(=O)NC(=NCc2ccccc2)c2ccc(F)cc2)cc1,.,51.0,.,.,.,.
COc1cc(-c2cc(C(=O)Nc3ccncc3)c3ccccc3n2)cc(OC)c1OC,/,.,.,.,.,.
C[C@@H]1CCCCO[C@@H](CN(C)Cc2ccc3c(c2)OCO3)[C@@H](C)CN([C@@H](C)CO)C(=O)c2cc(NC(=O)CCCN(C)C)ccc2O1,/,/,/,/,.,/
CCc1nnc(NC(=O)c2ccc(-c3ccc(C(C)=O)cc3)o2)s1,/,.,.,.,.,.
CCC1=Nc2cc(C(=O)NCC3CCCO3)ccc2Sc2ccc(Br)cc21 (configuration not stated),.,.,.,.,.,.
COC(=O)C[C@@H]1CC[C@H]2[C@@H](COc3ccc(NS(=O)(=O)c4ccccc4Cl)cc3C(=O)N2C)O1,/,/,/,/,.,/
CCCCNC(=S)N(C)/N=C/c1c(C)[nH]c2ccccc12,.,.,.,.,.,.
O=C1C=C(c2ccccc2)CC(c2cccs2)C1n1cnc([N+](=O)[O-])c1 (configuration not stated),.,.,.,.,/,.
N=C1S/C(=C\c2ccc(-c3cccc(Cl)c3)o2)C(=O)N1c1nccs1,.,104,.,/,.,.
C=CCNC(=O)/C(C#N)=C/c1c(N(Cc2ccccc2)Cc2ccccc2)nc2ccccn2c1=O,.,50.0,.,.,.,.
CC(=O)c1ccc(NC(=O)C2CCCN(c3ncnc4c3nc3n4CCCCC3)C2)cc1 (configuration not stated),.,.,.,.,.,.
O=Cc1cn(CC(=O)N2CCCCC2)c2ccccc12,.,.,.,.,.,.
Nc1ccccc1O,/,.,.,.,/,53
O=C(C[C@H]1C=C[C@H](NC(=O)c2ccc3c(c2)OCO3)[C@H](CO)O1)NCc1ccc(Cl)cc1,/,/,/,/,.,/
CO[C@H]1CN(C)C(=O)c2cc(NC(=O)Nc3ccccc3Cl)ccc2OC[C@H](C)NC[C@H]1C,/,/,/,/,.,/
CC(=O)SC(C[N+](=O)[O-])c1cn(C(C)=O)c2ccccc12 (configuration not stated),.,106.0,.,.,/,.
CCCNC(=O)N[C@H]1CC[C@H](CC(=O)NC2CCC2)O[C@H]1CO,/,/,/,/,.,/
CCOC1=C2CN(S(=O)(=O)c3ccc(C)cc3)[C@H](c3cccc4ccccc34)C[C@H]2C(C#N)(C#N)C(C#N)(C#N)C1,/,51.7,.,/,/,.
N#Cc1ccccc1NC(=O)C1SC(=Nc2ccccc2)C(C(=O)Nc2ccc(Cl)cc2)=C1N (configuration not stated),.,.,.,.,.,.
SMILES,HSP90 inh,Peg3 promoter,KKLEB cytotox,Mdm2-MdmX inh,LGR2 antag,CF NFkB inh
COc1cc2c3nnc(-c4ccc(F)cc4)c-3cn(Cc3ccccc3F)c2cc1OC,.,110,.,/,.,.
COc1ccc(-n2c(C)cc(C3=NNC(=NC4CC4)SC3)c2C)cc1,.,.,.,/,.,.
COc1ccccc1C(=O)Nc1ccc2c(c1)C(=O)N(C)C[C@@H](OC)[C@H](C)CN(C)[C@@H](C)CO2,/,/,/,/,.,/
C[C@@H]1CN([C@@H](C)CO)C(=O)c2cc(NS(=O)(=O)c3ccc(Cl)cc3)ccc2O[C@@H](C)CCCCO[C@@H]1CN(C)Cc1ccc(C(=O)O)cc1,/,/,/,/,.,/
CO[C@@H]1CN(C)C(=O)c2cc(NC(=O)Nc3ccc(Cl)cc3)ccc2OC[C@H](C)N(C)C[C@H]1C,/,/,/,/,.,/
NC(Cc1ccc(F)cc1)c1csc(Nc2cc(NCc3ccco3)ncn2)n1 (configuration not stated),/,70.3,.,/,.,.
CNC[C@H]1OCCCC[C@H](C)Oc2ccc(NC(=O)c3ccccc3)cc2C(=O)N([C@H](C)CO)C[C@@H]1C,/,/,/,/,.,/
Cc1ccc2nc(Cl)c3cc(C(=O)N(CCN(C)C)Cc4ccco4)sc3c2c1,.,93.1,.,.,.,.
COc1ccc(C)c2sc(N(CCCN(C)C)C(=O)c3ccc(S(=O)(=O)N4CCc5ccccc5C4)cc3)nc12,/,102,-84,/,.,75
CC(C)NC(=O)CC(=O)N/N=C/c1ccc(Br)cc1,.,.,.,.,.,.
O=C(OCC12CC3CC(CC(C3)C1)C2)c1ccc(NCc2cc(O)ccc2O)cc1,/,.,.,/,.,58.5
COc1ccc(OCC(=O)Nc2cccc(NC(=O)COc3ccc(OC)cc3)n2)cc1,.,.,-63,.,/,.
C[C@@H]1NC(=O)N[C@@H]1CCCCCC(=O)O,/,.,-64,.,.,.
CCOC(=O)N1CCN(C2=C(NS(=O)(=O)c3ccc(C)cc3)C(=O)c3ccccc3C2=O)CC1,.,.,.,.,.,54
N#C/C(=C/c1ccc(-c2ccc([N+](=O)[O-])cc2)o1)C(=O)Nc1nc(-c2cccs2)cs1,/,55,.,/,.,.
CN(C)C(=O)c1ccc(SC(=S)NCc2ccccc2)cc1,/,85,.,/,.,.
Cc1ccc(-c2csc3nc(SCC(N)=O)n(Cc4ccccc4)c(=O)c23)cc1,.,52.6,.,.,.,.
O=C(CCN1C(=O)NC2(CCCC2)C1=O)Nc1ccc(Sc2ccc(Br)cc2)cc1,/,.,.,/,.,.
NC(CCc1ccccc1)c1csc(Nc2nncc3ccccc23)n1 (configuration not stated),/,90,.,/,.,.
COc1cc2c(cc1OC)CN1CCc3cc(OC)c(OC)cc3C1C2 (configuration not stated),/,.,.,/,.,.
CC(=O)N(C)c1ccc(N=Nc2ccc3ncccc3c2)cc1,/,.,.,/,66.4,.
O=C(CCN1C(=O)NC2(CCCC2)C1=O)Nc1ccc(-c2nc3ccccc3s2)cc1,/,100.5,.,.,.,.
Cc1ccc(S(=O)(=O)Nc2ccc3c(c2)C(=O)N([C@H](C)CO)C[C@@H](C)[C@H](CN(C)S(=O)(=O)c2ccccc2)O3)cc1,/,/,/,/,.,/
CCCC(=O)N1CC2(CCN(CC3CCCC3)CC2)c2c([nH]c3cc(OC)ccc23)[C@@H]1CO,/,/,/,/,.,/
COc1ccc(NC(=O)c2cc(-c3cc(C)cc(C)c3O)n[nH]2)cc1Cl,.,61,.,.,/,.
CS(=O)(=O)c1ccc(S(=O)CC(=O)OCc2ccccc2)c([N+](=O)[O-])c1 (configuration not stated),.,109.8,.,/,/,88.7
O=C(NCCCN1CCOCC1)[C@@H]1[C@@H](CO)[C@@H]2Cn3c(cccc3=O)[C@H]1N2C(=O)C1CCCCC1,/,/,/,/,.,/
Cc1cc(C2=NNC(=NC3CC3)SC2)c(C)n1-c1ccccc1,.,103.3,.,/,.,.

# High-throughput results (PubChem)
